According to PubChem BioAssay (Tox21):
Where “and” joins values, the source holds several entries; their conditions need not be identical. Equal entries are not always repeated. Results filed as inconclusive are left out. Entries that show only a call come without a potency. Calls of active or inactive are those of the source. Unless noted, calls come from the whole dose curve; as a rule, active = well fitted curve in the direction sought with a large enough effect in the repeat runs; inconclusive = weak or mixed curves; inactive = no such curve, though single readings can be large; an effect the other way counts as inactive or inconclusive.

Key:
[1] = qHTS assay to identify small molecule agonists of the NFkB signaling pathway - cell viability counter screen (AID 1159515; calls by dose curve; note: nearly all actives have a fitted effect of over 55% in size; note: potency is the fitted concentration of half-maximal effect)
Outline: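 Parallel cytotoxicity counter screen in ME-180 cells carrying an NFkB-response-element beta-lactamase reporter, 2,000 cells/well. Compound exposure lasted 5 hr at 37 C, 5% CO2. Cell viability was quantified by CellTiter-Glo luminescence.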

[2] = qHTS assay to identify small molecule agonists of the endoplasmic reticulum stress response signaling pathway - cell viability counter screen (AID 1159517; calls by dose curve; note: nearly all actives have a fitted effect of over 50% in size; note: potency is the fitted concentration of half-maximal effect)
Outline: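 Cpd-treated ESRE-bla HeLa (5 hr, 37 C) → LiveBLAzer 2 hr RT → CellTiter-Glo 30 min RT → luminescence.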

[3] = molecular target: Nuclear receptor ROR-gamma (Homo sapiens) (UniProt P51449); assay: qHTS assay to identify small molecule antagonists of the retinoid-related orphan receptor gamma (ROR-gamma) signaling pathway (AID 1159521; note: nearly all actives have a fitted effect of over 50% in size; note: potency is the fitted concentration of half-maximal effect)
Outline: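 RORγ antagonism is scored from reduced reporter luminescence in Tet-on CHO cells. Induction used 1 uM final doxycycline hyclate for 16 h at 37 C, following a 2 h compound exposure.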

[4] = qHTS assay to identify small molecule agonists of the AP-1 signaling pathway - cell viability counter screen (AID 1159525; calls by dose curve; note: nearly all actives have a fitted effect of over 55% in size; note: potency is the fitted concentration of half-maximal effect)
Outline: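 Each titration point was normalised to DMSO and tetra n-octyl ammonium bromide controls. The read was Cell Titer Glo luminescence after 30 min at RT, following 5 h compound exposure of ME-180 AP-1-bla cells at 37 °C.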

[5] = molecular target: Retinoic acid receptor RXR-alpha (Homo sapiens) (UniProt P19793); assay: qHTS assay to identify small molecule agonists of the RXR signaling pathway (AID 1159527; calls by dose curve; note: nearly all actives have a fitted effect of over 35% in size)
Outline: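 qHTS of the Tox21 10K library in GeneBLAzer RXR-alpha HEK 293T cells carrying a beta-lactamase reporter […]; 16 hr treatment, 9-cis retinoic acid as agonist control, FRET read-out.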

[6] = qHTS assay to identify small molecule antagonists of the retinoid acid receptor (RAR) signaling pathway - cell viability counter screen (AID 1159551); note: nearly all actives have a fitted effect of over 35% in size; note: potency is the fitted concentration of half-maximal effect
Outline: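 ATP-based viability, C3RL4 cells, 6 h at 37 C with 1 uM final retinol co-added after compound; luminescence read 30 min post CellTiter-Glo, RT.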

[7] = qHTS assay to identify small molecule antagonists of the retinoic acid receptor (RAR) signaling pathway (AID 1159552; note: nearly all actives have a fitted effect of over 50% in size; note: potency is the fitted concentration of half-maximal effect)
Outline: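 Quantitative HTS in C3RL4 RARE-luciferase reporter cells. Compounds were added with 1 uM (final) retinol; luminescence was read after 6 hr.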

[8] = qHTS assay to identify small molecule agonists of the retinoic acid receptor (RAR) signaling pathway (AID 1159553)
Outline: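 Quantitative high-throughput format: the Tox21 10K library was tested on C3RL4 RARE-luciferase cells for 6 hr at 37 C and 5% CO2, with luminescence measured after a 30 min room-temperature reagent step.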

[9] = qHTS assay to identify small molecule antagonists of the estrogen related receptor (ERR) signaling pathway from Tox21 library - cell viability counter screen (AID 1224834); note: nearly all actives have a fitted effect of over 30% in size; note: potency is the fitted concentration of half-maximal effect
Outline: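 Compounds in DMSO were pinned onto ERR cells that had been incubated for 6 h, and the plates were held at 37 C for 17.5 h. CellTiter-Fluor reagent was then added and fluorescence was measured after 30 min.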

[10] = qHTS assay to identify small molecule antagonists of the vitamin D receptor (VDR) signaling pathway - cell viability counter screen (AID 743225); note: nearly all actives have a fitted effect of over 50% in size; note: potency is the fitted concentration of half-maximal effect
Outline: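 Cells (VDR-UAS-bla HEK 293T) are plated, rested 4 h at 37C, dosed with compound and 3 nM final 1-alpha,25-dihydroxy vitamin D3, and incubated 16 h. Viability is taken from CellTiter-Glo luminescence in the reporter wells.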

[11] = qHTS assay to identify small molecule agonists of the AP-1 signaling pathway (AID 1159526; calls by dose curve)
[12] = qHTS assay to identify small molecule antagonists of the retinoid-related orphan receptor gamma (ROR-gamma) signaling pathway - cell viability counter screen (AID 1159520); note: nearly all actives have a fitted effect of over 50% in size; note: potency is the fitted concentration of half-maximal effect
Outline: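 Tet-on ROR gamma CHO cells (1,000/well) were plated 4 hr, given compounds in DMSO for 2 hr at 37 C, then induced with 1 uM final doxycycline for 16 hr. Viability was read as ATP by CellTiter-Glo luminescence after 30 min.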

[13] = qHTS assay to identify small molecule agonists of the RXR signaling pathway - cell viability counter screen (AID 1159529); note: nearly all actives have a fitted effect of over 50% in size; note: potency is the fitted concentration of half-maximal effect
Outline: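 Cell viability is measured by CellTiter-Glo luminescence, 30 min at room temperature, in wells already read for beta-lactamase. Engineered HEK 293T cells (RXR-alpha-UAS-bla) are dosed 16 hr at 37 C. Tetraoctyl ammonium bromide serves as positive control.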

[14] = qHTS assay to identify small molecule agonists of the estrogen related receptor (ERR) signaling pathway (AID 1224820)
Outline: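 An ERR cell line provided by NTP was seeded at 2,000 cells per well and allowed to settle for 6 h before compounds in DMSO were added. After 18 h at 37 C, luciferase activity was measured by One-Glo luminescence.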

[15] = qHTS assay to identify small molecule agonists of the estrogen related receptor signaling pathway with the pleiotropic PPARgamma coactivator (PGC) (AID 1224823)
Outline: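 Compounds dissolved in DMSO are added by pin tool to PGC/ERR cells that have settled for 6 h, and incubation continues 18 h at 37 C. Reporter output is measured as One-Glo luminescence.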

Retinoic acid receptor RXR-alpha (Homo sapiens), sequence (P19793 whole entry, looked up): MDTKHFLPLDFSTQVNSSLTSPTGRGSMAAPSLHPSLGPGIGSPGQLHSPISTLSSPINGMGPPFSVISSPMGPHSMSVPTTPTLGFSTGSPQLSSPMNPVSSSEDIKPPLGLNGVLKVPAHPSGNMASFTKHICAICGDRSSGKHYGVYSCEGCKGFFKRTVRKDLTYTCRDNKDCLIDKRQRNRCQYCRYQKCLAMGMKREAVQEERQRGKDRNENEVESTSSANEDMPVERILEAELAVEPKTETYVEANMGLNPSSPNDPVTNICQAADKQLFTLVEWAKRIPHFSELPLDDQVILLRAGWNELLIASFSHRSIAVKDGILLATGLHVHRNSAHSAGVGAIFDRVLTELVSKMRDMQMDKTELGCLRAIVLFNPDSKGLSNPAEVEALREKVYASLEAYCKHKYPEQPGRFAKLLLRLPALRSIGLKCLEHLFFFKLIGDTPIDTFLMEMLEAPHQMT

SMILES | Potency [1] | Potency [2] | Potency [3] | Potency [4] | outcome [5] | Potency [6] | Potency [7] | Potency [8] | Potency [9] | Potency [10] | Potency [11] | Potency [12] | Potency [13] | outcome [14] | outcome [15]
O=c1oc2ccccc2c(O)c1Cc1c(O)c2ccccc2oc1=O | inactive | inactive | 7.5 µM (active) | inactive | inactive | inactive | inactive | inactive | inactive |  |  |  |  |  | 
O=[N+]([O-])c1ccc2ccc3cccc4ccc1c2c34 | inactive | inactive | inactive | inactive |  | inactive | inactive | inactive |  | inactive | inactive |  |  |  | 
[CH3][Hg][Cl] | 10.9 µM (active) | 21.8 µM (active) | 3.05 µM (active) |  |  |  | inactive |  | 60.9 µM (active) |  |  | 4.31 µM (active) | 6.15 µM (active) |  | 
Oc1c(Cl)c(Cl)cc(Cl)c1Cl | inactive | inactive |  | inactive |  | inactive | 66.7 µM (active) | inactive |  |  | inactive |  | 7.55 µM (active) |  | 
Oc1ccc2ccc3cccc4ccc1c2c34 | inactive | inactive | inactive | inactive |  | inactive | inactive |  | inactive |  |  |  | 49 µM (active) |  | 
CN(C)C1CSSSC1 | inactive | inactive |  | inactive |  | inactive | inactive | inactive | inactive | inactive | inactive | inactive | inactive |  | 
CC1(C)[C@H](C(=O)O[C@H](C#N)c2cccc(Oc3ccccc3)c2)[C@@H]1/C=C(\Cl)C(F)(F)F | inactive | inactive |  | inactive |  | inactive |  |  | inactive |  | inactive | inactive | inactive |  | 
CCCCCCCCCCCCCC[P+](CCCCCC)(CCCCCC)CCCCCC (tested in a mixture with another compound) | 17.4 µM (active) | 17.4 µM (active) |  | 21.9 µM (active) |  | 27.3 µM (active) |  |  | 24.3 µM (active) | 2.75 µM (active) |  | 15.4 µM (active) |  |  | 
COC(=O)N(C(=O)N1CO[C@@]2(C(=O)OC)Cc3cc(Cl)ccc3C2=N1)c1ccc(OC(F)(F)F)cc1 | inactive | inactive |  | inactive |  |  |  | inactive | inactive |  |  | inactive |  |  | 
O=C(CCl)Nc1ccccc1 | inactive | inactive | 21.7 µM (active) |  |  |  |  |  | 30.6 µM (active) | 49 µM (active) |  | 27.3 µM (active) |  |  | 
C[C@]12CC[C@@H]3c4ccc(OC(=O)N(CCCl)CCCl)cc4CC[C@H]3[C@@H]1CC[C@@H]2O | inactive | inactive |  | inactive | inactive | inactive |  |  | inactive | inactive |  | inactive | inactive |  | 
c1ccc2c(c1)[nH]c1cnccc12 | inactive | inactive |  | inactive | inactive | inactive | inactive | inactive | inactive | inactive |  | inactive | inactive |  | 
CC(C)[C@H](C(=O)O[C@H](C#N)c1cccc(Oc2ccccc2)c1)c1ccc(Cl)cc1 | inactive | inactive |  | inactive |  |  |  |  | inactive | inactive |  | inactive | inactive |  | 
CCC[CH2][Sn]([CH2]CCC)([CH2]CCC)[O]C(=O)c1ccccc1 | 0.436 µM (active) | 4.9 µM (active) |  | 1.23 µM (active) |  | 4.86 µM (active) | 0.686 µM (active) |  | 2.17 µM (active) | 1.95 µM (active) |  | 0.686 µM (active) | 1.23 µM (active) |  | 
COP(=S)(OC)Oc1cc(Cl)c(Br)cc1Cl | inactive | inactive | 68.6 µM (active) | inactive |  | inactive | inactive | inactive | inactive | inactive | inactive |  |  |  | 
CCCN(CCC)c1c([N+](=O)[O-])cc(S(N)(=O)=O)cc1[N+](=O)[O-] | 52.2 µM (active) | 52.2 µM (active) |  | 43.6 µM (active) |  | 58.1 µM (active) | 48.6 µM (active) |  | 46.2 µM (active) | 11.7 µM (active) |  | 54.5 µM (active) | 43.6 µM (active) | inactive | inactive
CC1(C)C(/C=C(\Cl)C(F)(F)F)C1C(=O)OC(C#N)c1cccc(Oc2ccccc2)c1 (stereo not given) | inactive | inactive |  | inactive |  | inactive |  |  | inactive |  | inactive | inactive |  |  | 
c1ccc2cc3c(cc2c1)-c1cccc2cccc-3c12 | inactive | inactive |  | inactive |  |  | inactive | inactive | inactive | inactive |  | inactive |  |  | 
O=[N+]([O-])c1cc(C(F)(F)F)c(Cl)c([N+](=O)[O-])c1Cl | 54.9 µM (active) | 12.3 µM (active) | 6.11 µM (active) |  |  | 48.6 µM (active) |  |  | 54.5 µM (active) | 21.9 µM (active) |  | 27.3 µM (active) | 17.4 µM (active) |  | 
CN(C)C(=S)S | 15.5 µM (active) | inactive |  | 38.9 µM (active) |  |  |  |  | 9.89 µM (active) and 3.83 µM (active) and 13.7 µM (active) | inactive |  | 6.11 µM (active) |  |  | 
